Publication PMC4552634, “A New Set of Chemical Starting Points with Plasmodium falciparum Transmission-Blocking Potential for Antimalarial Drug Discovery” (PLoS ONE, 2015)
The campaign covered roughly 13,000 compounds. About 3,200 (25%) showed an effect of 50% or more. The list shows a part of the results.

The molecules below were run on P. falciparum stage V gametocytes. Settings: 48 h, 5 µM; inhibitor.
Parameters: BacTiter-Glo ATP luminescence viability of purified stage V gametocytes in 384-well plates, per cent inhibition versus DMSO

In order of rising “% Inhibition” value:
1. CC(C)CNC(=O)c1cncc(-c2cccc(CNC3Cc4ccccc4C3)c2)c1 [TCMDC-134219]  -68.65%
2. O=C(NC1CCN(Cc2ccccc2)CC1)c1ccc(-c2nc3cc(Cl)c(F)cc3[nH]2)cc1 [TCMDC-140093]  -50.28%
3. O=c1cc(NCCCNCc2ccc(C(F)(F)F)c(F)c2)[nH]c2ccccc12 [TCMDC-139428]  -42.45%
4. Oc1ccc2[nH]c(-c3cccc(F)c3)nc2c1CN1CCCC1 [TCMDC-136531]  -40.99%
5. CCN1CCN(c2cc(C)c3cc(NC(=O)c4ccc(C(C)(C)C)cc4)ccc3n2)CC1 [TCMDC-125579]  -38.88%
6. COc1cc(-c2cc3cc(Cl)c(Cl)cc3[nH]2)ccc1C(=O)NC1CCN(Cc2ccccc2)CC1 [TCMDC-141288]  -32.17%
7. CCCNC(=O)c1cncc(-c2cccc(CNC3Cc4ccccc4C3)c2)c1 [TCMDC-134220]  -28.4%
8. CCCCn1c(C)c(C(=O)OCC)c2cc(OC(C)=O)c(Br)cc21 [TCMDC-125582]  -26.36%
9. CC(C)c1ccc(NC(=O)c2ccc(C(=O)NC3CCN(Cc4ccccc4)CC3)cc2)cc1 [TCMDC-136752]  -24.91%
10. Clc1ccc(Nc2nc(Nc3ccc(Cl)c(Cl)c3)nc(Sc3nc4ccccc4[nH]3)n2)cc1Cl [TCMDC-124069]  -24.51%
11. CCCc1nc2c(N3CCCN(C(=O)NC4CCCCC4)CC3)cccc2n1Cc1ccccn1 [TCMDC-134632]  -23.2%
12. CN(CCCN(C)c1cc(NC(=O)c2cccc(F)c2)ccn1)Cc1cccc(O)c1 [TCMDC-134952]  -21.83%
13. COc1ccc(NC(=O)Nc2ccc(-c3cccc(-c4nc5c(C)cccc5[nH]4)c3)cc2)cc1 [TCMDC-133245]  -21.29%
14. CCOc1cc(C(=O)NC2CCN(Cc3ccccc3)CC2)ccc1-c1nc2ccc(Cl)cc2[nH]1 [TCMDC-140912]  -17.04%
15. Cc1cc(C2CCN(CCCCNC(=O)c3ccc(NC(=O)c4ccc(Cl)cc4)cc3)CC2)c(C)cc1OCc1cccnc1 [TCMDC-138318]  -16.74%
16. Cc1cccc2nc(-c3cccc(-c4ccc(NC(=O)Cc5ccc[n+]([O-])c5)cc4)c3)[nH]c12 [TCMDC-136993]  -15.96%
17. CCCN(CCC)C(=O)c1cc(-c2cccc(C)c2)nc2ccccc12 [TCMDC-124452]  -15.82%
18. COc1cc(NC(=O)N2CCc3ccc(OCCC4CCCN4C)cc32)cc(C(F)(F)F)c1 (stereo not shown) [TCMDC-140248]  -14.34%
19. O=C(Nc1ccnc2ccccc12)NC1CCN(Cc2ccccc2)CC1 [TCMDC-139643]  -13.5%
20. CN1CC=C(c2c[nH]c3ccc(Br)cc23)CC1 [TCMDC-139098]  -11.28%
21. CCOc1ccc(OCC)c(N2CCN(CCCCNC(=O)c3ccc(NC(=O)c4ccc(Cl)cc4)cc3)CC2)c1 [TCMDC-138224]  -9.659%
22. Cc1ccc(C)c(C2CCN(CCCCNC(=O)c3ccc(NC(=O)c4ccc(Cl)cc4)cc3)CC2)c1 [TCMDC-138330]  -7.9%
23. COc1ccc(NC(=O)[C@H](CC(C)C)Nc2cc(C)nc(Nc3ccccc3)n2)cc1 [TCMDC-134738]  -4.957%
24. CC[C@H](C)CNC(=O)c1cncc(-c2ccc(CNC3Cc4ccccc4C3)cc2)c1 [TCMDC-134240]  -0.9583%
25. Cc1cc(C2CCN(CCCCNC(=O)c3ccc(NC(=O)c4ccc(Cl)cc4)cc3)CC2)c(C)cc1OCc1nccn1C [TCMDC-138326]  1.081%
26. COc1ccc2ccc(F)c(CCN3CCC(NCc4cc5c(cn4)OCCO5)CC3)c2n1 [TCMDC-136226]  1.241%
27. Cc1cc2nc(-c3ccc(C(=O)NC4CCN(Cc5ccccc5)CC4)s3)[nH]c2cc1C [TCMDC-140513]  1.433%
28. O=C(Nc1cccc(-c2cccc(-c3nc4ccccc4[nH]3)c2)c1)Nc1ccc2c(c1)OCO2 [TCMDC-133167]  2.88%
29. OC(c1ccc2ccccc2c1)C1CN(CCc2ccccc2)CCC1(O)c1ccccc1 (stereo not shown) [TCMDC-131995]  4.082%
30. CCCN(CC1CC1)c1ncc(-c2cccc(CNCc3ccccc3O)c2)cn1 [TCMDC-133138]  6.014%
31. Cc1ccc(C(O)CNc2ccnc(Nc3cccc(-c4csc(C)n4)c3)n2)cc1 (stereo not shown) [TCMDC-136570]  6.544%
32. CCCNCc1ccc(-c2ccc(CNC3Cc4ccccc4C3)cc2)nc1 [TCMDC-141616]  6.713%
33. O=C(Nc1ccc(-c2cncc(NCCCN3CCCC3)c2)cc1)c1ccccc1 [TCMDC-133799]  7.133%
34. COCCOc1cc(C)c(C2CCN(CCCCNC(=O)c3ccc(NC(=O)c4ccc(Cl)cc4)cc3)CC2)cc1C [TCMDC-138344]  7.769%
35. O=C(Cc1cnc[nH]1)Nc1ccc(-c2cccc(-c3nc4ccc(C(F)(F)F)cc4[nH]3)c2)cc1 [TCMDC-136949]  9.618%
36. Cc1cnc(C(=O)Nc2cccc(-c3ccc(-c4nc5cc(C(F)(F)F)ccc5[nH]4)s3)c2)cn1 [TCMDC-137028]  12.51%
37. Nc1ncc(-c2ccsc2)cc1-c1nc2ccccc2[nH]1 [TCMDC-133557]  13.31%
38. Cc1nc2ccccc2c(=O)n1NCc1ccc(Cl)c(Cl)c1 [TCMDC-131405]  15.32%
39. Cc1cc(NC(=O)Nc2ccc(C#N)cc2)c2ccccc2n1 [TCMDC-138956]  16.86%
40. O=C(NC1CCN(Cc2ccc(O)cc2)CC1)c1ccc(Cl)c(Cl)c1 [TCMDC-141735]  18.11%
41. CN1CCC(C(=O)Nc2cccc(-c3ccc(-c4nc5cc(C(F)(F)F)ccc5[nH]4)s3)c2)CC1 [TCMDC-132184]  18.99%
42. CCCCc1ccccc1NS(=O)(=O)c1ccc(OC)c(N2CCNCC2)c1 [TCMDC-139238]  19.7%
43. CCNc1cc(C(=O)N[C@@H](Cc2ccc(F)c(F)c2)[C@H](O)CNC2CCCCC2)cc(N2CCCCS2(=O)=O)c1 [TCMDC-135060]  26.39%
44. O=C(NC1CCN(Cc2ccccc2)CC1)c1ccc(CNC2CCN(Cc3ccccc3)CC2)cc1 [TCMDC-140787]  27.85%
45. CCOC(=O)c1cnc2cc(N3CCCC3)c(Cl)cc2c1OCC [TCMDC-131990]  37.97%
46. O=C(c1ccc(OCCn2ccnc2)cc1)N1CCC(c2ccc(Br)cc2)C1 (stereo not shown) [TCMDC-134837]  38.05%
47. CCOc1cc(C)c(C2CCN(CCCCNC(=O)c3ccc(NC(=O)c4ccc(Cl)cc4)cc3)CC2)cc1C [TCMDC-138282]  41.56%
48. N#Cc1ccc(-c2ccc(C(=O)NCCCCN3CC=C(c4ccc5c(c4OCC4CC4)CCCC5)CC3)cc2)cc1 [TCMDC-138756]  42.6%
49. CN(C)CCOc1ccc(N2CCN(CCCCNC(=O)c3ccc(/C=C/c4cc(Cl)cc(Cl)c4)cc3)CC2)cc1 [TCMDC-138290]  45.55%
50. CC(C)CC(C)NC(=O)C1Cc2c([nH]c3cc(Cl)ccc23)C2(CCN(CCc3ccccc3)CC2)N1 (stereo not shown) [TCMDC-141298]  48.04%
51. CCN1CCc2nc3ccccc3c(C(=O)Nc3ccc(C#N)cc3)c2C1 [TCMDC-124513]  54.17%
52. Cc1sc2ncnc(Sc3nc4ccccc4[nH]3)c2c1C [TCMDC-123835]  57.62%
53. CCc1cc2c(Sc3nc4ccccc4[nH]3)ncnc2s1 [TCMDC-124553]  60.6%
54. O=C(NC1CCN(Cc2ccccc2)CC1)c1cc(C(=O)NC2CCN(Cc3ccccc3)CC2)cc(C(=O)NC2CCN(Cc3ccccc3)CC2)c1 [TCMDC-124568]  67.11%
55. Cc1cc(C2CCN(CCCCNC(=O)c3ccc(NC(=O)c4ccc(Cl)cc4)cc3)CC2)c(C)cc1OCc1ccncc1 [TCMDC-138308]  71.5%
56. CNC(=O)c1cc(NCCCNCc2ccc(Cl)c(C(F)(F)F)c2)nc2ccccc12 [TCMDC-141082]  72.56%
57. Cc1[nH]c(-c2ccc(F)cc2)cc1C(=O)NC1CCN(Cc2ccccc2)CC1 [TCMDC-124396]  76.63%
58. CC1CN(c2ncc(-c3ccc(CNC4Cc5ccccc5C4)cc3)cn2)CC(C)N1 (stereo not shown) [TCMDC-133769]  77.63%
59. CN(C)CCOc1ccc(N2CCN(CCCCNC(=O)c3ccc(NC(=O)c4ccc(Cl)cc4)cc3)CC2)cc1 [TCMDC-138289]  85.59%
60. CCCN(CC1CC1)c1nc(C)nc2c(-c3ccccc3)cc(C)cc12 [TCMDC-138123]  91.17%
61. CN1CCC(COc2ccc(CN3CCC(NC(=O)c4cccc(Cl)c4)CC3)cc2)CC1 [TCMDC-132796]  95.19%
62. Cc1cc(C2CCN(CCCCNC(=O)c3ccc(NC(=O)c4ccc(Cl)cc4)cc3)CC2)c(C)cc1OC(C)C [TCMDC-138309]  96.15%
63. CC1(C)CC(NC(=O)NC2CCN(Cc3ccccc3)CC2)CC(C)(CNC(=O)NC2CCN(Cc3ccccc3)CC2)C1 (stereo not shown) [TCMDC-139018]  101.1%
64. CN(CCCNCc1ccc2ccccc2c1)CCCNCc1ccc2ccccc2c1 [TCMDC-137908]  106.3%
65. CN(CCCNCc1cccc2ccccc12)CCCNCc1cccc2ccccc12 [TCMDC-137905]  108.9%
66. c1cc(CNC2Cc3ccccc3C2)cc(-c2cnc(N3CCNCC3)nc2)c1 [TCMDC-133140]  110.7%
67. Cc1cc(C2CCN(CCCCNC(=O)c3ccc(NC(=O)c4ccc(Cl)cc4)cc3)CC2)c(C)cc1OCCN(C)C [TCMDC-138316]  117.2%
